# Where “and” joins values, the source holds several entries; their conditions need not be identical. Equal values may be shown once. Inconclusive results are not listed. Entries that show only a call come without a potency. Some structures have more than one record in an assay (separate samples or runs), and their calls can disagree. Calls of active or inactive are those of the source. Unless noted, calls follow the shape of the dose curve; as a rule, active = well fitted curve in the direction sought with a large enough effect; inconclusive = small, poorly fitted or top-dose-only effect, or another doubt; inactive = no such curve, though single readings can be large; an effect the other way counts as inactive or inconclusive.
# Legend:
# [1] = NS1 protein of Zika virus - qHTS assay to identify small molecule inhibitors in human HEK 293 cells (AID 1347053); also: nearly all actives have a fitted effect of over 55% in size; also: potency is read from the fitted curve at half-maximal effect
# Summary of the method: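 HEK 293; 20 h pre-culture, 37 C/5% CO2; cpd 1 h pre-infection; ZIKV MR766, MOI = 0.5, 24 h, 37 C; TR-FRET NS1 readout (two anti-NS1 Abs); norm. to no-virus vs infected.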
# [2] = qHTS for Inhibitors of the Functional Ribonucleoprotein Complex (vRNP) of Lassa (LASV) Arenavirus: LASV Primary Screen - GLuc reporter signal (AID 1347082; calls by dose curve; tested in HEK293 reporter line; also: nearly all actives have a fitted effect of over 60% in size; also: potency is read from the fitted curve at half-maximal effect)
# [3] = qHTS for Inhibitors of the Functional Ribonucleoprotein Complex (vRNP) of Lassa (LASV) Arenavirus: Viability assay - alamar blue signal for LASV Primary Screen (AID 1347083; calls by dose curve; tested in HEK293 reporter line; also: nearly all actives have a fitted effect of over 80% in size; also: potency is read from the fitted curve at half-maximal effect)
# [4] = qHTS for Inhibitors of the Functional Ribonucleoprotein Complex (vRNP) of Lymphocytic Choriomeningitis Arenaviruses (LCMV): Viability assay - alamar blue signal for LCMV Primary Screen (AID 1347085; calls by dose curve; tested in HEK293 reporter line; also: nearly all actives have a fitted effect of over 80% in size; also: potency is read from the fitted curve at half-maximal effect)
# [5] = target: Nucleoprotein (Lymphocytic choriomeningitis virus (strain Armstrong)) (UniProt P09992); experiment: qHTS for Inhibitors of the Functional Ribonucleoprotein Complex (vRNP) of Lymphocytic Choriomeningitis Arenaviruses (LCMV): LCMV Primary Screen - GLuc reporter signal (AID 1347086; calls by dose curve; also: nearly all actives have a fitted effect of over 70% in size; also: potency is read from the fitted curve at half-maximal effect)
# Nucleoprotein (Lymphocytic choriomeningitis virus (strain Armstrong)), sequence (P09992 whole entry, looked up): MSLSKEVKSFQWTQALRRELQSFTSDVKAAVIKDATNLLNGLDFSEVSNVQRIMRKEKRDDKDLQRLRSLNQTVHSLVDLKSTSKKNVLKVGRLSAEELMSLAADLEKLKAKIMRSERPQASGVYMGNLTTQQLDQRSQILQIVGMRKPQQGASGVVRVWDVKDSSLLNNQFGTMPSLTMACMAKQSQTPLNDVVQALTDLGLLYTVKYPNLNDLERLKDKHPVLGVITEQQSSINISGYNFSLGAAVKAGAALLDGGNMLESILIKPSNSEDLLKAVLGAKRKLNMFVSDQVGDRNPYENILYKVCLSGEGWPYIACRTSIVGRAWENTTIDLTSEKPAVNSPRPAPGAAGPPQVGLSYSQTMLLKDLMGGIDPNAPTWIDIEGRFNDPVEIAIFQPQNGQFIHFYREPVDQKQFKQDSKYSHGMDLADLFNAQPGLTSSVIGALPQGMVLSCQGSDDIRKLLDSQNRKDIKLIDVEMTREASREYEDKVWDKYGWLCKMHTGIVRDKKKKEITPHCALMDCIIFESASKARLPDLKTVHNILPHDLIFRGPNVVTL
# [6] = qHTS of pediatric cancer cell lines to identify multiple opportunities for drug repurposing: Primary screen for TC32 cells (AID 1347089); also: nearly all actives have a fitted effect of over 60% in size; also: potency is read from the fitted curve at half-maximal effect
# Summary of the method: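 Luminescent ATP read-out (CellTiter-Glo) of metabolically active TC32 cells after 48 h exposure. Concentration-response curves came from 11-point (MIPE, 0.78 nM–46 µM) or 8-point (NPC, 0.59 nM–46 µM) primary titrations; follow-up used 11 points.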
# [7] = qHTS of pediatric cancer cell lines to identify multiple opportunities for drug repurposing: Primary screen for DAOY cells (AID 1347090); also: nearly all actives have a fitted effect of over 55% in size; also: potency is read from the fitted curve at half-maximal effect
# Summary of the method: (§1)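 Eight- or eleven-point concentration series, 48 h treatment at 37 degrees C in growth media; readout CellTiter-Glo luminescence. Potency and efficacy were taken from the concentration-response curves.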
# [8] = qHTS of pediatric cancer cell lines to identify multiple opportunities for drug repurposing: Primary screen for SJ-GBM2 cells (AID 1347091); also: potency is read from the fitted curve at half-maximal effect
# Summary of the method: as §1
# [9] = qHTS of pediatric cancer cell lines to identify multiple opportunities for drug repurposing: Primary screen for A673 cells (AID 1347092); also: nearly all actives have a fitted effect of over 45% in size; also: potency is read from the fitted curve at half-maximal effect
# Summary of the method: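 Cell viability of A673 measured by CellTiter-Glo ATP luminescence after 48 hours compound exposure. Dilution series spanned 0.78 nM to 46 µM (MIPE, 11-point) or 0.59 nM to 46 µM (NPC, 8-point); bortezomib 2.3 uM positive control.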
# [10] = qHTS of pediatric cancer cell lines to identify multiple opportunities for drug repurposing: Primary screen for SK-N-MC cells (AID 1347093); also: potency is read from the fitted curve at half-maximal effect
# Summary of the method: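 Metabolically active cells were quantified by ATP-dependent luminescence (CellTiter-Glo, 15 min at room temperature) following 48 h treatment. Cells had been plated at 500-1,000 per well and settled for 5 h beforehand.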
# [11] = qHTS of pediatric cancer cell lines to identify multiple opportunities for drug repurposing: Primary screen for BT-37 cells (AID 1347094); also: potency is read from the fitted curve at half-maximal effect
# Summary of the method: (§2)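 Luminescence from CellTiter-Glo served as readout of metabolically active cells after 48 h compound exposure. Titrations: MIPE 11-point, from 0.78 nM; NPC 8-point, from 0.59 nM (final). Concentration-response curves came straight from the primary screen.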
# [12] = qHTS of pediatric cancer cell lines to identify multiple opportunities for drug repurposing: Primary screen for NB-EBc1 cells (AID 1347095); also: potency is read from the fitted curve at half-maximal effect
# Summary of the method: as §2
# [13] = qHTS of pediatric cancer cell lines to identify multiple opportunities for drug repurposing: Primary screen for U-2 OS cells (AID 1347096); also: nearly all actives have a fitted effect of over 50% in size
# Summary of the method: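 Cells (500-1,000/well) in growth media were settled 5 h at 37 degrees C, then given compounds for 48 h. Viability was read as CellTiter-Glo luminescence. Primary runs used MIPE at 11 points (0.78 nM-46 µM) and NPC at 8 points (0.59 nM-46 µM); follow-ups used 11 points.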
# [14] = qHTS of pediatric cancer cell lines to identify multiple opportunities for drug repurposing: Primary screen for Saos-2 cells (AID 1347097); also: nearly all actives have a fitted effect of over 40% in size; also: potency is read from the fitted curve at half-maximal effect
# Summary of the method: as §2
# [15] = target: Atrial natriuretic peptide receptor 1 (Homo sapiens) (UniProt P16066); experiment: Natriuretic polypeptide receptor (hNpr1) antagonism - Pilot screen (AID 1347049; calls by dose curve;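 also: agonist-evoked cGMP luminescence read 20 min after hNppA addition; series mostly up to about 58 µM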)
# Atrial natriuretic peptide receptor 1 (Homo sapiens), sequence (P16066 whole entry, looked up): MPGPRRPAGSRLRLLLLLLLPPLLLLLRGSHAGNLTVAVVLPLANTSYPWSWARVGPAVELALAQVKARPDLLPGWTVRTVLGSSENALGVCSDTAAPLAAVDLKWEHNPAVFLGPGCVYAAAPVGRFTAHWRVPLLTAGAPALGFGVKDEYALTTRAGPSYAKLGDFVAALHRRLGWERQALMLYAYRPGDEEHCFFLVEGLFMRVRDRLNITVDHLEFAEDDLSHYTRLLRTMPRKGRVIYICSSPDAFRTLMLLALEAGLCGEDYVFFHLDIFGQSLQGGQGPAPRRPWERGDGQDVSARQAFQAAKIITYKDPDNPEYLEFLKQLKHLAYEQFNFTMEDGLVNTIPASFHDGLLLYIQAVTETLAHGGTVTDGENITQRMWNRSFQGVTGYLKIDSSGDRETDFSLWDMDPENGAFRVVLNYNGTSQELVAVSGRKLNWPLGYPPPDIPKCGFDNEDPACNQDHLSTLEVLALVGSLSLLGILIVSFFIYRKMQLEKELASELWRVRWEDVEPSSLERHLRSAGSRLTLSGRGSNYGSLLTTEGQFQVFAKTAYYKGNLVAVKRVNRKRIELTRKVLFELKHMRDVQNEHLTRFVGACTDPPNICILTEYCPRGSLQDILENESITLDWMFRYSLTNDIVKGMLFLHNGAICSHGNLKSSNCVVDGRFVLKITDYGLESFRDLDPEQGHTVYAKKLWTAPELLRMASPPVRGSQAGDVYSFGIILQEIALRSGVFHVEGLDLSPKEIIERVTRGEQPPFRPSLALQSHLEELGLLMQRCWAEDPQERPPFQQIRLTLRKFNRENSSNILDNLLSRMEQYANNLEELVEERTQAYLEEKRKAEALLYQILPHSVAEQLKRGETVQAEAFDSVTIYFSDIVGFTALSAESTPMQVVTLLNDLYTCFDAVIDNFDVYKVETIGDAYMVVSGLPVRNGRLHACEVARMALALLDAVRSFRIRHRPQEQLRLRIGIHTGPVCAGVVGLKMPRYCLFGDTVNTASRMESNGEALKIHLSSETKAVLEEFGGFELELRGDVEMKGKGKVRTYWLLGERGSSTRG
# Summary of the method: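 HEK293 cells co-expressing hNpr1 and the GloSensor pGS-40F cGMP luciferase sensor were preloaded with 2% GloSensor reagent for 2 h. Compounds were added for 30 min at room temperature, then cells were stimulated with 0.1 nM hNppA for 20 min before luminescence readout.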
# [16] = target: Atrial natriuretic peptide receptor 2 (Homo sapiens) (UniProt P20594); experiment: Natriuretic polypeptide receptor (hNpr2) antagonism - Pilot subtype selectivity assay (AID 1347050; calls by dose curve)
# Atrial natriuretic peptide receptor 2 (Homo sapiens), sequence (P20594 whole entry, looked up): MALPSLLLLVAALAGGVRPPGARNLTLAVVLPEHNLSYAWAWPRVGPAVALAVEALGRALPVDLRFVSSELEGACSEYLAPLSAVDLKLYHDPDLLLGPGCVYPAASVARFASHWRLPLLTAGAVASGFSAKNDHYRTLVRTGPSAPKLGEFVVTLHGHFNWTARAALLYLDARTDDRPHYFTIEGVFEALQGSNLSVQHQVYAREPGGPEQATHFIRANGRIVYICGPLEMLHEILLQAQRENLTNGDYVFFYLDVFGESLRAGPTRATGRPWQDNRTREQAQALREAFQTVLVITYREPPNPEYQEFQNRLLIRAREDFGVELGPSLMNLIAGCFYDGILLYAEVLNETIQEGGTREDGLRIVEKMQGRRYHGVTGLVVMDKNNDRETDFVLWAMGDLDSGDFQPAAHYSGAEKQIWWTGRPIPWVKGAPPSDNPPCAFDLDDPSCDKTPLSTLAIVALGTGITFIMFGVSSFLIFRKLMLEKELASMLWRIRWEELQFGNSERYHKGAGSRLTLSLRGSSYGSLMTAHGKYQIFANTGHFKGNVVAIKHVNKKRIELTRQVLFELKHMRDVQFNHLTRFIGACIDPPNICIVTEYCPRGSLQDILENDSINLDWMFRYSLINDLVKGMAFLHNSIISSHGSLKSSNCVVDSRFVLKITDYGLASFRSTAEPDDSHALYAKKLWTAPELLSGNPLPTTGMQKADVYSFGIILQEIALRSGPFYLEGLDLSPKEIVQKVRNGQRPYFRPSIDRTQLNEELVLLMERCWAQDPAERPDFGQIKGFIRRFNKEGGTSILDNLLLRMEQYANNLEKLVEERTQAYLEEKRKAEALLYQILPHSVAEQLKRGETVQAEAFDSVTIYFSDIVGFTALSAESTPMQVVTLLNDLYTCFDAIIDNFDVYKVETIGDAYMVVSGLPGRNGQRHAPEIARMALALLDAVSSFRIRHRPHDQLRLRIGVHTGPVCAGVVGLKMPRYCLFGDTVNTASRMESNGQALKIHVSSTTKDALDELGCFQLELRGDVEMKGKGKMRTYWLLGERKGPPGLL
# Summary of the method: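 cGMP-sensor HEK293/hNpr2 cells; 2% GloSensor reagent 2 h RT; compounds 30 min; baseline luminescence read; 1 nM hNppC agonist 20 min RT; final luminescence read by CCD camera. Antagonism = reduced post-agonist signal.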
# [17] = target: T1, Tyrosine-protein phosphatase non-receptor type substrate 1 (Homo sapiens) + Leukocyte surface antigen CD47 (Homo sapiens) (UniProt P78324+Q08722); experiment: CD47-SIRPalpha protein protein interaction - LANCE assay qHTS validation (AID 1347057; active = well fitted curve in the direction sought with a large enough effect in the signal ratio, with a control signal flat, not every such curve was filed as active; the % refers to the signal ratio; also: series mostly up to about 38 µM)
# T1 sequence (P78324 whole entry, looked up): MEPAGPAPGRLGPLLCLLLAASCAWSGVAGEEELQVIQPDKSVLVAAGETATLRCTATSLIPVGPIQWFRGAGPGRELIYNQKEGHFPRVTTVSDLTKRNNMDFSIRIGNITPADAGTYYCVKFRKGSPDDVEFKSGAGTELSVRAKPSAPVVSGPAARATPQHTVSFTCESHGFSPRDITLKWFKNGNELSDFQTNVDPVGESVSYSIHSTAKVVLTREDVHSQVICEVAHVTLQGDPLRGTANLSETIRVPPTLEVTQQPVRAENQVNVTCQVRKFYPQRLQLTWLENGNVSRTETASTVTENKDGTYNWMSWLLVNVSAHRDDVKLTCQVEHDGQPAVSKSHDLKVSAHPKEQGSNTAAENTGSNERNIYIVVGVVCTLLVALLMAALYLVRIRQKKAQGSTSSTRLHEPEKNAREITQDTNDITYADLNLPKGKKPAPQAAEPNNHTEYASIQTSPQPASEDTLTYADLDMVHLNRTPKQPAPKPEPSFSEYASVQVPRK
# T1 sequence (Q08722 whole entry, looked up): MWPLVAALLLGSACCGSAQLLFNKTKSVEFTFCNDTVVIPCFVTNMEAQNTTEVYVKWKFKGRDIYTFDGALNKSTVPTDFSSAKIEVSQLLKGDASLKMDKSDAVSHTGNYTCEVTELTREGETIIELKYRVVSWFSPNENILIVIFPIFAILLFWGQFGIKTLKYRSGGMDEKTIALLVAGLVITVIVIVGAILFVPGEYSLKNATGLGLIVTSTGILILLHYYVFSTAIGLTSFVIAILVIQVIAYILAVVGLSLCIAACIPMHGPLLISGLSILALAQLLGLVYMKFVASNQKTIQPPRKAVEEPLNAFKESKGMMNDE
# Summary of the method: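 First, His-tagged CD47 and Eu-labelled anti-His antibody met the compound for 30 min; next, site-specifically biotinylated SIRPalpha was added for 30 min; finally streptavidin-APC was added before reading the TR-FRET ratio.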
# [18] = target: T1, Tyrosine-protein phosphatase non-receptor type substrate 1 (Homo sapiens) + Leukocyte surface antigen CD47 (Homo sapiens); experiment: CD47-SIRPalpha protein protein interaction - HTRF assay qHTS validation (AID 1347058; active = well fitted curve in the direction sought with a large enough effect in the signal ratio, not every such curve was filed as active; the % refers to the signal ratio; also: series mostly up to about 38 µM)
# Summary of the method: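 TR-FRET read (Ch1/Ch2 ratio) of soluble extracellular CD47 and Avi-biotinylated SIRPalpha domains in PBS pH 7.4 with 0.05% IGEPAL; 7-point compound titration. Sequential 30 min room-temperature steps; non-biotinylated SIRPalpha as control inhibitor.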
# [19] = target: T1, Tyrosine-protein phosphatase non-receptor type substrate 1 (Homo sapiens) + Leukocyte surface antigen CD47 (Homo sapiens); experiment: CD47-SIRPalpha protein protein interaction - Alpha assay qHTS validation (AID 1347059);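 also: bead proximity luminescence from CD47 binding SIRPalpha after compound preincubation with SIRPalpha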
# Summary of the method: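 Soluble extracellular domains: Avi-tag biotinylated SIRPalpha (25 nM) preincubated 30 min RT with compound, then 6His-CD47 (12.5 nM) 30 min; Ni-NTA acceptor and streptavidin donor beads (10 ug/mL) 30 min, AlphaScreen read. PBS pH 7.4, 0.05% IGEPAL.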
# [20] = target: Parathyroid hormone/parathyroid hormone-related peptide receptor (Homo sapiens) (UniProt Q03431); experiment: qHTS for PTHR1 Agonists: Optimization Screen against the NCGC LOPAC library (AID 1347079);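 also: GloSensor cAMP luminescence in HEK-293 GP2 cells expressing human PTHR1 with IBMX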
# Parathyroid hormone/parathyroid hormone-related peptide receptor (Homo sapiens), sequence (Q03431 whole entry, looked up): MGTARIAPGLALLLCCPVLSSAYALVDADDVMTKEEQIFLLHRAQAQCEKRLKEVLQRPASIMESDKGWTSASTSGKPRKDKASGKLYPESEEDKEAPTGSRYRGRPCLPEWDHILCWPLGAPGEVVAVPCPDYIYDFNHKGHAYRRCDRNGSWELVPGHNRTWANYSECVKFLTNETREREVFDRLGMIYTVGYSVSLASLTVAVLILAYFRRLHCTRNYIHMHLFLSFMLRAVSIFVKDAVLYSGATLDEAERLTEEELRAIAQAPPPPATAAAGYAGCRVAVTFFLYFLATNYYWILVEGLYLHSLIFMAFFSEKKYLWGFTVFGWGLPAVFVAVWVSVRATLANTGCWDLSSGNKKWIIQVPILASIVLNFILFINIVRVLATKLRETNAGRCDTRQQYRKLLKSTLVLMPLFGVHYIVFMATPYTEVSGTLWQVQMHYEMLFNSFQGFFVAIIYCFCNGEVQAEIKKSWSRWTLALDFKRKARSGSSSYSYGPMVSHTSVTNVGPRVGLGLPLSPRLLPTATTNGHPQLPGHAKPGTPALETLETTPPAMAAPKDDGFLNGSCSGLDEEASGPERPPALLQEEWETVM
# Summary of the method: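 Agonist readout: GloSensor cAMP luminescence, read after 15 min at room temperature. HEK-293-derived GP2 line carries PTHR1; compounds tested as a titration for 1 hr at 37C in presence of IBMX. M-PTH (1-15) served as control.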
SMILES,Potency [1],Potency [2],Potency [3],Potency [4],Potency [5],Potency [6],Potency [7],Potency [8],Potency [9],Potency [10],Potency [11],Potency [12],Potency [13],Potency [14],outcome [15],outcome [16],outcome [17],outcome [18],outcome [19],outcome [20]
C[C@@H]1CN(C2CCC(C#N)(c3ccc(F)cc3)CC2)CC[C@]1(C(=O)O)c1ccccc1 (some centres not stated),inactive,inactive,inactive,inactive,inactive,inactive,inactive,inactive,inactive,inactive,inactive,inactive,inactive,inactive,,,,,,
NC(=O)CN1CCCC1=O,inactive,inactive,inactive,inactive,inactive,inactive,inactive,inactive,inactive,inactive,,inactive,inactive,inactive,inactive,inactive,inactive,inactive,inactive,inactive
C[C@@H]1C[C@@H]([C@H](O)CC2CC(=O)NC(=O)C2)C(=O)[C@@H](C)C1,inactive and 93.5 nM (active),968 nM (active),158 nM (active) and 432 nM (active),1090 nM (active),1370 nM (active),664 nM (active) and 523 nM (active),1.06 µM (active) and 1.18 µM (active),266 nM (active) and 235 nM (active),668 nM (active) and 372 nM (active),84.1 nM (active) and 74.3 nM (active),437 nM (active) and 385 nM (active),841 nM (active) and 3.32 µM (active),,1870 nM (active),,,,,,
CCOC(=O)c1cncn1C(C)c1ccccc1 (configuration not stated),inactive,inactive,inactive,inactive,inactive,inactive,inactive,inactive,inactive,inactive,inactive,inactive,inactive,inactive,,,,,,
COc1cc(C[C@@H](C)N)c(OC)cc1Br,inactive,inactive,inactive,inactive,inactive,inactive,inactive,inactive,inactive,inactive,,inactive,inactive,inactive,,,,,,
COP(=O)(OC)OC=C(Cl)Cl,inactive,inactive,inactive,inactive,inactive,inactive,inactive,inactive,inactive,inactive,,inactive,inactive,inactive,,,,,,
CN1C[C@@H](NS(=O)(=O)N(C)C)C[C@@H]2c3cccc4c3c(cn4C)C[C@H]21,inactive,inactive,inactive,inactive,inactive,inactive,inactive,inactive,inactive,inactive,inactive,inactive,inactive,inactive,,,,,,
CC(C)(O)C(Cl)(Cl)Cl,inactive,inactive,inactive,inactive,inactive,inactive,inactive,inactive,inactive,inactive,inactive,inactive,inactive,inactive,,,,,,
C[C@]12CC[C@H](O)CC1=CC[C@@H]1[C@@H]2CC[C@]2(C)C(=O)CC[C@@H]12,inactive,inactive,inactive,inactive,inactive,inactive,inactive,inactive,inactive,inactive,inactive,inactive,inactive,inactive,,,,,,
C[C@]12CC[C@H]3[C@@H](CC=C4C[C@@H](O)CC[C@@]43C)[C@@H]1CC[C@@H]2O,inactive,inactive,inactive,inactive,inactive,inactive,inactive,inactive,inactive,inactive,inactive,inactive,inactive,inactive,,,,,,
O=C(N[C@H]1N=C(c2ccccc2F)c2cccc3c2N(CC3)C1=O)c1cc2ccccc2[nH]1,inactive,inactive,inactive,inactive,inactive,inactive,inactive,inactive,inactive,inactive,inactive,inactive,inactive,inactive,,,,,,
CC(C)[N+](C)(CCC(C(N)=O)(c1ccccc1)c1ccccc1)C(C)C,inactive,inactive,inactive,inactive,inactive,inactive,inactive,inactive,inactive,inactive,inactive,inactive,inactive,inactive,,,,,,
CCOP(=S)(OCC)O/N=C(\C#N)c1ccccc1,inactive,inactive,inactive,inactive,inactive,inactive,inactive,inactive,inactive,inactive,,inactive,inactive,inactive,,,,,,
c1cc2c(c(N3CCNCC3)c1)OCCO2,inactive,inactive,inactive,inactive,inactive,inactive,inactive,inactive,inactive,inactive,inactive,inactive,inactive,inactive,,,,,,
O=C(CCCCl)c1ccc(F)cc1,inactive,inactive,inactive,inactive,inactive,inactive,inactive,inactive,inactive,inactive,inactive,inactive,inactive,inactive,,,,,,
CCOC(=O)C1(c2ccccc2)CCN(CCc2ccc(N)cc2)CC1,inactive,inactive,inactive,inactive,inactive,inactive,inactive,inactive,inactive,inactive,inactive,inactive,inactive,inactive,,,,,,
CC(CC(C(N)=O)(c1ccccc1)c1ccccc1)N(C)C (configuration not stated),inactive,inactive,inactive,inactive,inactive,inactive,inactive,inactive,inactive,inactive,inactive,inactive,inactive,inactive,,,,,,
C[C@@H]1O[C@@H](O[C@@H]2C=C3CC[C@@H]4[C@H](CC[C@]5(C)[C@@H](c6ccc(=O)oc6)CC[C@]45O)[C@@]3(C)CC2)[C@H](O)[C@H](O)[C@H]1O,inactive,inactive,inactive,inactive,inactive,3.3 nM (active),2.1 nM (active),6.7 nM (active),2.7 nM (active),1 nM (active),2.5 nM (active),11.9 nM (active),,3.8 nM (active),,,,,,
